Assay outcomes from PubChem BioAssay.
Compounds with a hit are over-represented: about 8.9% of the library has one in this group of screens.
IMPase inh: cell-permeable inhibitors of inositol monophosphatase (IMPase) | P97697 | CHO-M1 cells, IP1 accumulation, HTRF TR-FRET ratio | inhibition (IP1 accumulation), % at 46.1 µM | 120,000 tested, under 10 active; active = well fitted curve in the direction sought with a large enough effect in the signal ratio, not every such curve was filed as active; inconclusive = small, poorly fitted or top-dose-only effect, or a change in a side signal; inactive = no such curve, though single readings can be large or run the other way; the % refers to the signal ratio;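 note: cells stimulated with carbachol in lithium chloride buffer; plate controls were DMSO basal wells for no effect and reference inhibitor wells for full effect; higher means more IMPase inhibition seen as more IP1 and lower FRET ratio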
Target sequence (P97697 whole entry, looked up): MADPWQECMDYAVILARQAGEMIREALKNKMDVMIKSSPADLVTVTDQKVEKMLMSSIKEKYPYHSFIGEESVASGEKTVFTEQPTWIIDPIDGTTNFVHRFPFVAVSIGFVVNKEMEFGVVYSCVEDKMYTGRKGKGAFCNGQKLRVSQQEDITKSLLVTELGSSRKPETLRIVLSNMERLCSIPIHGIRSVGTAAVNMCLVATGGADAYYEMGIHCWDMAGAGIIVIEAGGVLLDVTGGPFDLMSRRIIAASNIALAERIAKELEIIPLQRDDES
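CHO-M1 cells (CHO stably expressing M1 receptor), compound up to 46 uM final, stimulated with carbachol (50 uM as added) in buffer with 50mM LiCl, pH 7.4, 30 min at 37C. Cytosolic IP1 read by TR-FRET; AC50 from Hill fits.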
ALOX12 inhib: blocks human 12-lipoxygenase activity; hit rate 0.12% among 150,000; purified 12-hLO, xylenol orange hydroperoxide absorbance; P18054; AID 1452; Potency, µM (titrated, usually from 57.1 µM), inactives show at the highest dose activity change, negative = inhibition, usual class: inhibitors; note: potency is the fitted concentration of half-maximal effect; nearly all actives have a fitted effect of over 55% in size
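Purified human 12hLO (150 nM), preincubated 15 min with compound, then 40 uM arachidonic acid for 30 min, room temperature, Hepes pH 7.0 with 0.01% Triton X-100. Hydroperoxide detected by ferrous iron/xylenol orange; 573/405 nm absorbance ratio gives reaction progress.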
NPSR antag: antagonists of human neuropeptide S receptor cAMP signaling; CHO-NPSR cells, cAMP TR-FRET, antagonist mode; Potency, µM (top dose mostly 38.3 µM), for the others: top-dose activity change, negative = inhibition, usual class: inhibitors; AID 1461; Q6W5P4; hit rate 1% among 220,000; note: potency is the fitted concentration of half-maximal effect; nearly all actives have a fitted effect of over 50% in size
ALDH1A1 block: blocks purified human ALDH1A1 activity | P00352 | Purified ALDH1A1, NADH fluorescence, propionaldehyde substrate | Potency, µM (top dose mostly 75.3 µM), for the others: at the highest dose activity, negative = inhibition, usual class: inhibitors | hit rate 7.3% among 220,000; active = well fitted inhibition curve with a large enough effect, not every such curve was filed as active; inconclusive = small, poorly fitted or top-dose-only effect, or another doubt; inactive = no such curve, though single readings can be large or run the other way;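 note: potency is the fitted concentration of half-maximal effect; plate controls were no enzyme wells and a reference inhibitor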
Target sequence (P00352 whole entry, looked up): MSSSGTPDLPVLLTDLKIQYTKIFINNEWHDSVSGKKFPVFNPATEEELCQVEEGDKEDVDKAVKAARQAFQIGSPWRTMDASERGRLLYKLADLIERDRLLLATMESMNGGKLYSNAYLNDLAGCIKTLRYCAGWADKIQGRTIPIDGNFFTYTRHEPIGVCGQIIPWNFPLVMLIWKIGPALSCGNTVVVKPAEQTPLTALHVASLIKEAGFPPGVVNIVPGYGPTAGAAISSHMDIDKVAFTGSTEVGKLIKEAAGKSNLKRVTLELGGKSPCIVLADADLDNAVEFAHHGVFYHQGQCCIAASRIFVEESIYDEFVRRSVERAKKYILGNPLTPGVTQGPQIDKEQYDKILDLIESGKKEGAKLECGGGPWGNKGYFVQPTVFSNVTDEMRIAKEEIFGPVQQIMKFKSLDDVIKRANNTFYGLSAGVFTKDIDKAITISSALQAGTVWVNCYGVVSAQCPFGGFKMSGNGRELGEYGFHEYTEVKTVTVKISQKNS
HPGD block: inhibitors of human 15-hydroxyprostaglandin dehydrogenase (HPGD). P15428. purified HPGD, NADH fluorescence kinetic, PGE2 substrate. Potency, µM, for inactives: at the highest dose activity change, negative = inhibition, most hits filed as inhibitors. hit rate 4.3% among 150,000; active = well fitted inhibition curve with a large enough effect, not every such curve was filed as active; inconclusive = small, poorly fitted or top-dose-only effect, or another doubt; inactive = no such curve, though single readings can be large or run the other way; note: potency is the fitted concentration of half-maximal effect
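20 nM HPGD preincubated 15 min at room temperature with compound in 50 mM Tris-HCl pH 8, 0.01% Tween 20. Started with 1 mM NAD+ and 30 uM prostaglandin E2; NADH fluorescence (360/450 nm) read 5 times over 30-s intervals, last minus first.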
IMPase Li inh: IMPase inhibition in cells with lithium potentiation; Potency, µM (titrated, usually from 59.4 µM), for inactives: top-dose activity, negative = IMPase inhibition, hits mostly inhibitors; CHO-M1 cells, IP1 TR-FRET (IP-One), carbachol + lithium; hit rate 0.35% among 210,000; AID 1457;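 note: IP1 builds up when IMPase is blocked and the TR-FRET signal falls; potency is the fitted concentration of half-maximal effect; plate controls were basal vehicle for no effect and high inhibitor control for full effect; nearly all actives have a fitted effect of over 50% in size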
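Test compounds were applied to CHO-M1 cells previously cultured for 16–30 h at 2000 per well. A small lithium amount accompanied them; after 30 min at 37C, IP1 was quantified by TR-FRET.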
* marks the source's active call; other numbers are inactive results; ? = inconclusive; . = no result shown; [ ] = another dose, or the depositor's remark. Unless noted, calls come from the whole dose curve; as a rule, active = well fitted curve in the direction sought with a large enough effect; inconclusive = small, poorly fitted or top-dose-only effect, or another doubt; inactive = no such curve, though single readings can be large; an effect the other way counts as inactive or inconclusive. Unless noted, % is set by controls: 0 for no effect and ±100 for the full control effect.

SMILES	IMPase inh	ALOX12 inhib	NPSR antag	ALDH1A1 block	HPGD block	IMPase Li inh
CCSc1nc2c(c(=O)n1CC)SC(C)C2 (stereo not drawn)	7	-1%	-8%[46.1 µM]	-8%	-11%	25%[38.3 µM]
CC(C)NC(=O)c1ccc2c(c1)S(=O)(=O)c1ccccc1C2=O	4	-1%	-4%[46.1 µM]	?	-5%	8%[38.3 µM]
COC(=O)Cc1ccc(OCc2ccc(Cl)nc2)cc1	.	.	1%	?	.	17%
Cc1ccc(NC(=O)CCC(=O)c2cccs2)cc1	6	7%	14%[46.1 µM]	?	-11%	29%[38.3 µM]
COc1ccccc1NC(=O)N1CCN(Cc2ccc3c(c2)OCO3)CC1	.	.	-18%	?	.	.
COc1c(Cl)cc(C(=O)Nc2ccccc2C(=O)O)cc1Cl	8	2%	5%[46.1 µM]	13µM*	14µM*	-3%[38.3 µM]
CCC(C)NC(=O)/C(=C/c1ccco1)c1ccccc1 (stereo not drawn)	3	-24%	-15%[46.1 µM]	?	25µM*	16%[38.3 µM]
COCCSc1ccccc1C(=O)NCc1ccc2c(c1)OCO2	1	-4%	-2%[46.1 µM]	-9%	?	-13%[38.3 µM]
O=C(Nc1nc(-c2ccco2)cs1)c1ccccc1	6	-8%	-17%[46.1 µM]	?	-29%	-3%[38.3 µM]
CCOc1cc2c(cc1/C=C/C(=O)O)OC(C)C2 (stereo not drawn)	.	.	-5%	.	.	.
COc1ccc(S(=O)(=O)N2CCCC2C(=O)Nc2ccc(C(C)=O)cc2)cc1 (stereo not drawn)	10	-10%	-11%[46.1 µM]	?	-12%	22%[38.3 µM]
COc1cc(/C=C(/C(=O)c2cccs2)c2nc3ccccc3[nH]2)ccc1O	4	?	10µM*	?	-30%	32%[38.3 µM]
Cc1cc(C=O)c(C)n1-c1ccc(NC2CCCC2)c([N+](=O)[O-])c1	8	-16%	-16%[46.1 µM]	?	?	9%[38.3 µM]
COC(=O)c1[nH]c2ccc(Cl)cc2c1NC(=O)C1CC1	9	-9%	-9%[46.1 µM]	?	?	6%[38.3 µM]
Cc1cc(C2=NNC(=NC3CC3)SC2)c(C)n1-c1ccccc1	3	-4%	-19%[46.1 µM]	3.5µM*	-13%	12%
COCCCn1c(SCC(=O)Nc2sc3c(c2C#N)CCCC3)nnc1-c1ccncc1	-8	-18%	-5%[46.1 µM]	20µM*	?	4%
CC1(OC(=O)C2CCCC2)C(=O)C=C2C=C(c3ccsc3)OC=C2C1=O (stereo not drawn)	.	-1%	10%	0%	-4%	-2%
COC(=O)CN1C(=O)C(O)(CC(=O)c2ccc(C)o2)c2ccccc21 (stereo not drawn)	10	0%	-5%[46.1 µM]	7.9µM*	5%	27%[38.3 µM]
Cc1c(C)n(CC(O)CN2C(=O)c3ccccc3S2(=O)=O)c2ccccc12 (stereo not drawn)	1	-2%	-14%[46.1 µM]	14µM*	20µM*	33%[38.3 µM]
COC(=O)c1c(O)cc(=O)n2c1CCCCC2	.	.	6%	1.8µM*	.	15%
O=c1cc(O)nc(-c2ccc(Cl)cc2)s1	.	.	-6%	16µM*	.	-5%
C=CCC1Cc2c(cccc2[N+](=O)[O-])C(CC=C)N1 (stereo not drawn)	.	.	-8%	16µM*	.	13%
O=C(NCC1CCCO1)C1CCN(C2CCN(Cc3ccco3)CC2)CC1 (stereo not drawn)	.	.	-6%	0%	.	4%
O=C(Nc1ccc(S(=O)(=O)N2CCc3ccccc32)cc1)c1ccco1	3	-15%	-24%[46.1 µM]	25µM*	-19%	15%[38.3 µM]
COc1cc(/C=C2\SC(=O)N(Cc3ccc(Cl)cc3)C2=O)cc([N+](=O)[O-])c1O	.	.	-20%	2.5µM*	.	21%
SMILES	IMPase inh	ALOX12 inhib	NPSR antag	ALDH1A1 block	HPGD block	IMPase Li inh
O=S(=O)(NC1=NCCCCC1)c1cccs1	-1	-4%	0%[46.1 µM]	-6%	-19%	-3%[38.3 µM]
Cn1c(SCc2nnc(-c3ccccc3Br)o2)nc2sc3c(c2c1=O)CCC3	-1	-5%	?	-11%	8.9µM*	21%[38.3 µM]
COc1ccc(NC(=S)Nc2ccc(Oc3ccccc3)cc2)cc1	-1	-17%	-16%[46.1 µM]	?	-7%	8%[38.3 µM]
CCN(CC)c1ccc(C2=NNC(=O)CC2C)cc1[N+](=O)[O-] (stereo not drawn)	-1	-2%	-11%[46.1 µM]	13µM*	-14%	6%
CCOCCCNCc1ccc(OCCC(C)C)c(OC)c1	.	.	5%	?	.	4%
CCSCCOC(=O)C1=C(C)N(C)C(=O)NC1c1cc(OC)ccc1OC (stereo not drawn)	4	-4%	-4%[46.1 µM]	4%	-3%	1%[38.3 µM]
N/C(=N\OC(=O)CC1CCCCC1)c1cccnc1	1	0%	2%[46.1 µM]	6%	-7%	-11%[38.3 µM]
O=C(CCN1C(=O)c2ccccc2S1(=O)=O)Nc1ccccc1	.	.	0%	-8%	.	8%
COc1ccccc1N1CCN(Cc2nc(-c3ccc(F)cc3)oc2C)CC1	.	.	26%	0.4µM*	.	25%
Cc1ccc2nc(SCC(=O)N(CC(C)C)c3c(N)n(CC(C)C)c(=O)[nH]c3=O)[nH]c2c1	-8	-2%	1%[46.1 µM]	-1%	-9%	11%[38.3 µM]
CCc1ccc(CN2C(=O)c3ccccc3C2C(=O)NCc2cccnc2)cc1 (stereo not drawn)	.	.	2%	-7%	.	-2%
Cc1ccccc1NC(=O)c1c(C)[nH]c(=S)c(C#N)c1-c1ccc(Cl)cc1	.	.	-14%	.	.	.
CNC(=S)N/N=C/c1cn(Cc2ccc(F)cc2)c2ccccc12	.	?	-14%	28µM*	-15%	16%
COc1ccc(NC(=O)CCCn2c(=O)c3sccc3n(Cc3cccc(C)c3)c2=O)cc1	-7	1%	-17%	2µM*	-4%	8%
COc1ccccc1NC(=O)CNC(=O)c1ccccc1C	4	11%	12%[46.1 µM]	-11%	20µM*	-1%[38.3 µM]
O=S(=O)(NCC(c1cccnc1)N1CCN(c2ccccc2)CC1)c1cccs1 (stereo not drawn)	-5	-5%	-12%[46.1 µM]	2.5µM*	-11%	26%[38.3 µM]
[O-]/C(=C(\C(=S)Nc1cccc2ccccc12)[n+]1cccc(CO)c1)c1ccc(Cl)s1	.	.	-13%	13µM*	.	-6%
COc1ccc(CCNC(=O)C2CC(c3ccccc3[N+](=O)[O-])=NO2)cc1 (stereo not drawn)	-4	3%	-10%[46.1 µM]	-1%	-4%	3%[38.3 µM]
CCOC(=O)CSC1=C(C#N)C(c2sccc2C)C(C(C)=O)=C(C)N1 (stereo not drawn)	6	-6%	-23%[46.1 µM]	22µM*	-15%	8%[38.3 µM]
Cc1ccccc1NC(=O)c1oc(=O)c2ccccc2c1-c1ccccc1	.	-1%	-27%	?	-11%	20%
COC(=O)c1ccccc1NC(=O)Cc1nc(-c2ccccc2)sc1-c1ccc(C)cc1	8	-8%	-33%	10µM*	-24%	0%
